Assay results published in ChEMBL document CHEMBL4513216, “Probing the Open Global Health Chemical Diversity Library for Multistage-Active Starting Points for Next-Generation Antimalarials” (ACS Infect Dis, 2020).
Among all 69,000 compounds or so, about 8,600 (12%) showed an effect of 50% or more. What follows is part of a selection rich in strong results, with near analogues and random picks from the rest.

Test system: Plasmodium berghei
Experiment: Screen against P. berghei liver stage (PbLuc), transformed with Luciferase, at 10uM
Format: functional, HepG2
Conditions: tested at 10 uM

SMILES	INHIBITION [%]
CC1(C)CNC(=O)CN(C(=O)CCc2ccccc2)C1	40.4
COCC(=O)N1CCC2(CC1)CN(S(C)(=O)=O)Cc1ccccc1O2	14.94
COCC(C)NC(=O)CN1CCCC1 (stereo unspecified)	-9.39
CN1CCC(CNC(=O)NCc2ccc(F)cc2)CC1	-33
CN(C)c1cc(CNC(=O)Nc2ccc(F)cc2)ccn1	17.8
Nc1nccnc1C1CN(C(=O)c2cnc(C3CC3)nc2)CCO1 (stereo unspecified)	26.8
Cc1ccc(C)c2c1NC(=O)C2CC(=O)O (stereo unspecified)	-95.1
CS(=O)(=O)N1C[C@H]2CN(CC3CC3)C(=O)[C@H]2C1	85.2
Cc1cc(C)cc(NCCC(=O)NCc2cccnc2N(C)C)c1	23.7
c1ccc(-c2nc(CCNC3CCOC4(CCOCC4)C3)no2)cc1 (stereo unspecified)	-6.34
CCC(Nc1nccc(C2CCCC2)n1)c1ncccc1C (stereo unspecified)	-24.8
NC(=O)C1CN(c2ccc(Br)cn2)CCO1 (stereo unspecified)	69.7
CC(=O)N1CCCN(C(=O)c2ccc(Cn3ccccc3=O)o2)CC1	19.45
CCCS(=O)(=O)N1C[C@@H]2C[C@H](C(=O)N3CCOCC3)[C@H](C1)O2	-19.6
CC(C)(O)c1cn(C2CCN(c3ncccc3Cl)CC2)nn1	25.7
Fc1ccccc1-c1nnn(CCCc2nn[nH]n2)n1	78.8
CCc1ncc(CN2CCOC(Cc3cccc(F)c3)C2)cn1 (stereo unspecified)	56.1
CCc1nsc(N2CCCN(C(=O)c3ccc(OC)cc3)CC2)n1	33.5
COc1c(CNCc2ccc(CS(C)(=O)=O)cc2)c(C)nn1C	43.2
CCc1nc(NS(=O)(=O)c2cc(C)cc(F)c2)no1	40.9
Cc1cccc(CN2CCC3(CCN(c4ncccn4)C3)C2=O)c1 (stereo unspecified)	-23.3
CN(C)S(=O)(=O)N1CCC2(COCc3cnc(-c4ccccc4)nc32)C1 (stereo unspecified)	29.7

SMILES	INHIBITION [%]
COc1ccc(CC(=O)N2CC(=O)NCC(C)(C)C2)cc1	60.1
CCN(CC)c1ncc(CNC2CCc3ncnn3C2)s1 (stereo unspecified)	-17.9
CC(C)=CCN1C[C@@H]2CC[C@H]1CN(C(=O)c1ccc3nc[nH]c3c1)C2	10.3
Cc1ncc(-c2ccncc2)c(C2CCN(C(=O)c3ccno3)CC2)n1	24.05
Cc1nc(C)c(CCNc2ccc(S(N)(=O)=O)cc2C#N)s1	49.9
CN(CCCc1cnn(C)c1)C(=O)C1CCCN(C2CCCC2)C1 (stereo unspecified)	37.6
COCCNC(=O)c1ccccc1-n1cc(CN)cn1	17.1
O=C(C1CC1)N1CCC2(CC1)CNc1ccc(F)cc12	8.85
O=C(c1cc[nH]n1)N1CC[C@@H]2CN(Cc3ccncc3)S(=O)(=O)[C@@H]2CC1	26.5
Cc1cnc(C(=O)N2C[C@@H]3CC[C@H]2CN(S(=O)(=O)N(C)C)C3)cn1	42
Cc1cccc(C(=O)N2CCc3ncnc(C4CCOC4)c3CC2)n1 (stereo unspecified)	15.9
O=C1CCC(C(=O)Nc2cnn(-c3ccccc3Cl)c2)N1 (stereo unspecified)	19.7
COCC1COCCC12CCN(Cc1nccs1)CC2 (stereo unspecified)	22.6
CNc1nccnc1C1CN(Cc2ccc3[nH]ccc3c2)CCO1 (stereo unspecified)	21.1
COCC(=O)N1CC(=O)c2sc(Nc3ccc(F)cc3F)nc2C1	53
Cc1ccc(-c2ccnc(N3CCC4(CC3)CNC(=O)O4)n2)c(C)n1	30.9
CS(=O)(=O)N1C[C@H](NC(=O)c2ccno2)[C@@H]2OCCC[C@@H]21	38.5
COCCOc1ccc(NC(=O)C2CC(=O)N(C(C)C)C2)cn1 (stereo unspecified)	-21.8
CCC(CNC1CCN(C(C)=O)CC1)Oc1cccc(C)c1 (stereo unspecified)	61.5
C[C@]1(O)CN(CCC(N)=O)CC[C@@H]1Oc1cccc(F)c1	53
Cc1nc(-c2ccc(F)cc2)cc(C2CCNCC2)n1	54.5
Cc1cc(C(=O)N2CCC(O)(Cn3ccc4ccncc43)CC2)on1	12.8

SMILES	INHIBITION [%]
Cc1ccc(CN2CCC3(CC2)C(=O)N(CC(C)C)CCN3C)s1	-31.9
CCOCC1CN(C(=O)COc2ccccc2)Cc2cn(C)nc21 (stereo unspecified)	5.96
CC(CCc1ccccc1)NC(=O)CNCCCN(C)C (stereo unspecified)	52.5
O=C(c1cnccn1)N1C[C@@H]2CCN(c3cccnc3)C[C@@H]2C1	41.6
Cc1cccc(OCCN2CCCC(c3cc(C(N)=O)[nH]n3)C2)c1 (stereo unspecified)	-46.4
Cc1ccccc1NC(=O)N1CCN(Cc2noc(C3CC3)n2)CC1	58.5
O=C(NCC(O)Cc1ccccc1)c1ccc2[nH]c(=O)[nH]c2c1 (stereo unspecified)	43.9
O=C(NC1CCCN(CCCc2ccccc2)C1)c1ccc(Cl)s1 (stereo unspecified)	35.1
CCc1cc(CN(C)C(=O)C2CC(=O)N(c3cccc(O)c3)C2)on1 (stereo unspecified)	66.6
O=C(c1ccc(F)cc1Cl)N1CCn2c(nnc2C(F)(F)F)C1	68.8
Cc1nc(N)nc(C)c1CC(=O)N1CCCCC1c1cccc(F)c1 (stereo unspecified)	19.3
Cn1ccnc1CC1CCCN(C(=O)Cc2ccccc2)C1 (stereo unspecified)	21.9
Cc1nn(C)cc1C(=O)Nc1cccc(CN2CCC(CO)CC2)c1	44.2
Cc1ccc2c(n1)N(CCN(C)C)CCN(Cc1c(C)noc1C)C2	42.6
CCOCC1CN(C(=O)Cc2ccccn2)Cc2cnn(C)c21 (stereo unspecified)	-45.8
COc1ccc(CC2(C(=O)O)CCN(c3nc(C)ncc3C)CC2)cc1	-1.25
O=C(CC1CC1)N1C[C@@H](O)[C@H](N2CCN(c3ccccc3)CC2)C1	30.25
O=C(Nc1cnccn1)[C@@H]1C[C@H]2OCC[C@H]2N(Cc2ccsc2)C1	-38.9
Cn1ccnc1C1CCCN(C(=O)c2ccc3nccnc3c2)C1 (stereo unspecified)	6.11
COc1cc(N2C[C@H](C(=O)NCC3CC3)[C@@H]3CCO[C@@H]3C2)ncn1	-29.3
CC1CCN(c2nc(O)cc(C3CC(=O)N(C4CCCCC4)C3)n2)CC1 (stereo unspecified)	11.475
CC(C)c1cnc(CN(C)C2CCN(CCCc3cnn(C)c3)C2)o1 (stereo unspecified)	-7.31

SMILES	INHIBITION [%]
CN(C)C[C@@H]1C[C@@H]2CN(Cc3nccn3C)CC[C@@H]2N1CC1CC1	51.2
O=C1NCCN1C1CCN(CCOc2ccccc2F)CC1	63.85
O=S(=O)(CCc1ccccc1Cl)CC(O)CO (stereo unspecified)	35.7
CC(C)n1c(C2CCCN(Cc3ccnn3C)C2)nc2ccccc21 (stereo unspecified)	23.9
CN(C)CCn1c(=O)oc2ccc(NC(=O)CC(C)(C)C)cc21	-3.95
CC(C)c1nc(C2CCCN2CC(=O)Nc2nncs2)no1 (stereo unspecified)	10.2
Cc1cccc(N2CCOCC3(C2)CN(c2cccnc2)C(=O)CO3)n1 (stereo unspecified)	41.4
Cc1ccc(OCCCNC(=O)Cc2nc3ncccn3n2)cc1	27.7
CNC(=O)CC1CCN(C(=O)NCc2cn3c(C)cccc3n2)CC1	45.2
Cc1nonc1C(=O)N1CCCC(c2ncncc2-c2ccncc2)C1 (stereo unspecified)	42.1
O=C(Nc1ccc(CC(=O)N2CCSCC2)cc1)NC1CCCC1	33.2
CC(C)N1CCc2nnc(COc3cncnc3)n2CC1	-2.25
CSC(C)(C)CNC(=O)NC1CCC1	34.6
O=C(NC[C@]12COC[C@H]1CN(Cc1ccncc1)C2)c1ccco1	18.2
CN1CC[C@]2(CN(C(=O)[C@H]3CCCO3)C[C@H]2c2ccccc2)C1=O	4.02
CN(Cc1ccccn1)C1CCCN(Cc2noc(C3CC3)n2)C1 (stereo unspecified)	16.9
O=C1NCCCCC1Sc1ccccc1F (stereo unspecified)	13.6
N#Cc1cccnc1Nc1ccc(N2CCC(C(N)=O)CC2)cc1	45.2
CC(C)(C)CN(CCC#N)Cn1cc(Cl)cn1	40.7
CCc1nnc(CNC(=O)CCC2CCCN(C)C2)s1 (stereo unspecified)	-57.5
CC(Cn1cncn1)NCc1csc2c1CCCC2 (stereo unspecified)	51.1
Cc1nc(N2CCCOC(Cn3cccn3)C2)c2sccc2n1 (stereo unspecified)	65.7

SMILES	INHIBITION [%]
COc1cccc(N2CCN(Cc3ncc[nH]3)CC2=O)c1	-26.5
CCNC(=O)N1CCc2ccc(NC(=O)NCC3CC3)cc21	10.7
CCCC(=O)Nc1ccc(CC(=O)N(C)CCc2cn[nH]c2)cc1	17.3
OCCNc1cc(N2CCC(n3cc(C4CCCC4)nn3)CC2)ncn1	28
Cc1sc2ncnc(N3CCC(N(C)Cc4cnn(C)c4)CC3)c2c1C	61.2
CN1CC(=O)N(c2cccc(F)c2)CC12CCN(S(=O)(=O)C1CC1)C2 (stereo unspecified)	5.44
c1cncc(COCC2CN(Cc3cccnc3)Cc3ccnn3C2)c1 (stereo unspecified)	-60.2
Cn1cc(NC(=O)Nc2cccc3cccnc23)ccc1=O	37.9
O=C(CCCn1cncn1)NC1(c2cccc(Br)c2)CC1	27.5
CCN(Cc1cccc2c1OCCO2)C(=O)NC(C)(C)C	51.1
CCSc1ccccc1C(=O)NCCN1CCC(c2cccs2)CC1	38
Cc1nsc(C(=O)NCCc2ccc(Cl)cc2)n1	20.9
Cc1nc(C)c(C(=O)N2CCCC(n3ccnc3C)C2)s1 (stereo unspecified)	21.7
CN(C)C(=O)COC1COC2(CCN(S(C)(=O)=O)CC2)C1 (stereo unspecified)	37
Oc1nc(N2CCOCC2)nc2nccc(-c3ccccn3)c12	-21.3
CCN(Cc1ccncc1)C1CCCN(C/C=C/c2ccc(F)cc2)C1 (stereo unspecified)	55.9
Cc1occc1C(=O)N1C[C@H]2CCCC(OCc3cccnc3)[C@H]2C1 (stereo partly specified)	30.3
N#Cc1cccnc1OC1CCN(S(=O)(=O)c2c(F)cccc2F)CC1	54.6
